Data on 69 molecules can be found in ChEMBL document CHEMBL3988442, “University of Dundee, Small-Polar-MMV Screening Library” (2021).

In all, about 48,000 compounds went through this assay and about 13,000 (27%) showed an effect of 50% or more. Some of the results follow.

This assay relates to Wolbachia pipientis. As to the kind of experiment: Anti-Wolbachia Cell-Based Screen. It counts as functional. On the set-up: scale not given: in the data most compounds retested in dose-response had high values. To be noted: 5 µM.
Turning to `Cc1cc(C)n(C2CCCN(C(=O)c3c(C)c(C)n[nH]c3=O)C2)n1` (centres undefined), the “Percent Effect” value was -2.25%.

With `CCCc1cc(NCCn2cccn2)n2ncnc2n1`, the “Percent Effect” value came out at -13%.

Turning to `CCN(C(=O)NCc1ccc(C)cc1OC)C(C)c1cccnc1` (centres undefined), the “Percent Effect” value is 2.223%.

Regarding `Cc1cc(C(=O)N2C[C@@H]3[C@@H](CN(C)CCc4ccccn4)[C@@H]3C2)c(C)o1`, the “Percent Effect” value was -1.529%.

As to `COc1cccc(CN(C)Cc2nc3cc(C)ccc3[nH]2)c1O`, the “Percent Effect” value is on record as 1.617%.

Take `O=C(NCc1ccc(Br)c(F)c1)Nc1cn[nH]c1`: the “Percent Effect” value is 110.2%.

Consider `CC(C)CNC(=O)[C@H]1CCS(=O)(=O)[C@@H]2CN(c3ncccn3)C[C@H]12`, for which the “Percent Effect” value is reported as 91.22%.

In the case of `CC(C)c1nc(CN2CCCC2Cn2cccn2)no1` (centres undefined), the “Percent Effect” value was found to be 118.9%.

In the case of `CN1CC[C@]2(CN(CC3CC3)C[C@H]2c2ccccc2)C1=O`, the “Percent Effect” value amounted to 103.2%.

As to `N[C@@H]1CCCN(C(=O)Cc2c[nH]c3ccccc23)[C@H]1c1ccccc1F`, the “Percent Effect” value turned out to be 92.02%.

In the case of `Cc1cc(C)nc(N2CCC(C(=O)Nc3ccc(C(C)C)cc3)CC2)n1`, the “Percent Effect” value came to 135.6%.

For the molecule `CC(CNCc1ccc(Cl)c(Cl)c1)Oc1ccccn1.Cl` (centres undefined), the “Percent Effect” value is 9.6%.

As for `Cn1cnnc1CC1CCN(Cc2c(Cl)cncc2Cl)CC1`, the “Percent Effect” value is reported as -0.137%.

In the case of `O=C(NCC1(N2CCOCC2)CCSC1)Nc1cn[nH]c1` (centres undefined), the “Percent Effect” value worked out at 6.407%.

Turning to `Cc1nccc(CNC(=O)N2CCN(Cc3ccccc3)C[C@H]2C)n1`, the “Percent Effect” value worked out at -2.521%.

`Cn1ccc(C(=O)N2CCN(c3ccccn3)CC2)cc1=O`: the “Percent Effect” value is listed as 94.46%.

Take `CC(=O)N1CCC2(CC1)C(=O)N(c1ccc(C)nc1)CCN2CC(C)C`: the “Percent Effect” value is recorded as -6.199%.

As to `COc1ccc(NC(=O)NCc2cccc(N(C)C)n2)c(Cl)c1`, the “Percent Effect” value is 3.933%.

Take `CCCNC(=O)[C@@H]1CCCN1[C@@H](C(=O)NC)C1CC1.Cl`: the “Percent Effect” value is reported as -3.59%.

For the molecule `CN(C)C(=O)N1CC2(CCN(S(C)(=O)=O)CC2)c2ccccc21`, the “Percent Effect” value was 1.836%.

Turning to `CCOCC(=O)N1CC[C@H]2[C@@H]1CCC(=O)N2Cc1csc(C)n1`, the “Percent Effect” value is reported as 22.07%.

Consider `Cc1[nH]ccc1C(=O)N1C[C@H]2CC[C@@H]1CN(S(=O)(=O)N(C)C)C2`, for which the “Percent Effect” value was -3.55%.

On to `C=Cn1ncc(CN2C[C@@H]3CCCN3C[C@H]2CCSC)c1C`, for which the “Percent Effect” value was -0.7089%.

With `O=C(NC(C1CC1)C1CC1)c1cccc[n+]1[O-]`, the “Percent Effect” value is 1.029%.

On to `COc1cc(N2CCC3(CCCN(Cc4ccccn4)C3)C2)ncn1.O=C(O)C(F)(F)F` (centres undefined), for which the “Percent Effect” value amounted to 109.9%.

`COc1ccccc1C(C)(C)NCc1ccc(C)o1`: the “Percent Effect” value is listed as 6.664%.

As to `Cc1ccc2nc(NCCN3CCOCC3)n(C)c(=O)c2c1`, the “Percent Effect” value is given as 2.729%.

With `CCCn1nc2c(cc1=O)CN(Cc1nc(CCOC)no1)CC2`, the “Percent Effect” value was 3.931%.

With `CN(Cc1nccn1CC(F)(F)F)C(=O)c1ccc2c(c1)OCO2`, the “Percent Effect” value is on record as 110.7%.

`COc1cccc(COCC(=O)NC(C(N)=O)c2ccccc2)c1` (centres undefined): the “Percent Effect” value is on record as -6.273%.

For the molecule `CSCCCNC(=O)C(c1cccc(F)c1)N(C)C` (centres undefined), the “Percent Effect” value is reported as -14.22%.

For the molecule `CC(=O)c1ccc(N2CCN(C(=O)NC(C)c3ccc(C)o3)CC2)cc1` (centres undefined), the “Percent Effect” value worked out at -3.361%.

On to `COc1ccccc1C(C#N)NC(=O)c1cccc2c1oc(=O)n2C` (centres undefined), for which the “Percent Effect” value is given as -5.303%.

Regarding `CCS(=O)(=O)N1CCO[C@H]2[C@H](OCC3CCCC3)CC[C@@H]21`, the “Percent Effect” value was -19.91%.

Regarding `COCCc1noc(CN2CCCC2Cn2nc(C)cc2C)n1` (centres undefined), the “Percent Effect” value worked out at 100.2%.

In the case of `CN(C)C(=O)N1CCC2(CC1)CN(CC1CC1)CC21CCNC1=O.O=C(O)C(F)(F)F` (centres undefined), the “Percent Effect” value is on record as -46.87%.

For the molecule `Cc1ccc(N2CCCC(NCc3ccc(C)o3)C2)nn1` (centres undefined), the “Percent Effect” value is on record as 12.24%.

With `CC(=O)Nc1ccc(CNCc2cccnc2N(C)C)cc1`, the “Percent Effect” value is listed as 96.06%.

`CCC(=O)N1CCCC1c1nccnc1Nc1ncccn1` (centres undefined): the “Percent Effect” value is reported as -3.342%.

As for `O=C(CN(Cc1ccco1)C1CC1)N1CCCCCC1`, the “Percent Effect” value is given as 130.6%.

`CC(O)(CNc1ccccn1)c1ccccc1` (centres undefined): the “Percent Effect” value is given as 12.1%.

Consider `CC(C)c1ncc(CN2C[C@@H](CN3CCC(O)CC3)[C@@H](CO)C2)cn1`, for which the “Percent Effect” value is on record as -17.14%.

`CC(OCC1CC1)C(=O)N1CCCN(Cc2cnn(C)c2)CC1` (centres undefined): the “Percent Effect” value is 6.432%.

Turning to `O=C(O)C(F)(F)F.O=c1ccc2c([nH]1)CCC(NCc1ccc(F)cc1)C2` (centres undefined), the “Percent Effect” value was 112.4%.

Turning to `CCc1cnc(CN(C)C2CCN(CCc3cccs3)C2)o1` (centres undefined), the “Percent Effect” value was 3.074%.

As for `COCCN1CCCC2(CCN(C(=O)c3cnc(O)cn3)C2)C1=O` (centres undefined), the “Percent Effect” value is given as -81.96%.

In the case of `CN(C)c1ncc(CNC(=O)Nc2ccccc2C(F)(F)F)n1C`, the “Percent Effect” value is listed as 9.124%.

With `Cc1nnc(NC(=O)NCc2ccc(N3CCN(C)CC3)nc2)s1`, the “Percent Effect” value is recorded as 5.046%.

Turning to `O=C1NCCCc2[nH]c(Cc3cccc(Cl)c3)nc21`, the “Percent Effect” value is listed as -5.245%.

Turning to `O=C(c1cccnc1Oc1ccccc1)N1CCCn2ncnc21`, the “Percent Effect” value came to 8.828%.

Turning to `O=C(c1cnc(Nc2ccccc2)nc1)N1CCS(=O)(=O)CC1`, the “Percent Effect” value came out at 6.856%.

Consider `CC(C)Cc1cc(NC(=O)c2ccccc2F)n(C)n1`, for which the “Percent Effect” value is on record as 99.33%.

As to `O=C(Cc1ccccc1)NC[C@H]1Cn2ccnc2CO1`, the “Percent Effect” value is reported as -7.774%.

With `COc1ccnc(N2CCN(C(=O)c3ccn(C)c(=O)c3)CC2)n1`, the “Percent Effect” value was 101.7%.

In the case of `Cc1ccc(C(=O)N2CCSCC2)cc1NC(C)C`, the “Percent Effect” value is recorded as -20.08%.

`CN(Cc1ccco1)C(=O)CN1CCCCC1Cn1cncn1` (centres undefined): the “Percent Effect” value turned out to be -0.1414%.

`Cc1nc(CN2C(=O)CC[C@@H]3[C@H]2CCN3C(=O)c2ccccn2)cs1.O=C(O)C(F)(F)F`: the “Percent Effect” value is listed as -0.4991%.

`c1cc(CN2CCC(CCn3cccn3)CC2)cc(Cn2cccn2)c1`: the “Percent Effect” value is given as -8.775%.

With `Cc1nc(CC(C)C)sc1C(=O)N1CCC1`, the “Percent Effect” value is listed as -0.1519%.

In the case of `NC(=O)c1ccc(NC(=O)CCN2CCCC(N3CCCC3)C2)cc1` (centres undefined), the “Percent Effect” value is -7.492%.

Turning to `COc1ccc(-c2cnc(N(C)C)nc2C2CNCCO2)cc1.Cl` (centres undefined), the “Percent Effect” value is given as 76.7%.

`Cc1ccc(F)c(C(=O)Nc2cccc(CCN3CCCC3)c2)c1`: the “Percent Effect” value was -3.643%.

Turning to `O=C(NCCC(=O)N1CCCCCCC1)c1ccoc1`, the “Percent Effect” value is 130.7%.

As to `Cc1nnc(SCC(=O)N2CCC3(CC2)c2ccccc2CC3O)o1` (centres undefined), the “Percent Effect” value was found to be -11.87%.

As for `COc1ccc(CN(C)CC2(O)CCN(C(=O)c3cccn3C)C2)cc1` (centres undefined), the “Percent Effect” value was -15.88%.

For the molecule `CCc1cnc(N2CCC(=O)N(CC3CC3)C(C(C)C)C2)nc1` (centres undefined), the “Percent Effect” value is -22.71%.

As for `O=C(CN1CCCCCCC1=O)NCc1ccccn1`, the “Percent Effect” value was determined as 8.013%.

Turning to `CCc1cnc(CN(C)C2CCN(CCn3cc(C#N)cn3)C2)o1` (centres undefined), the “Percent Effect” value is 85.15%.

With `Cc1cc(C2NC(=O)CN2Cc2ccc(Br)cc2)cc(C)c1O` (centres undefined), the “Percent Effect” value is listed as 98.83%.
